# According to PubChem BioAssay (NCATS):
# Inconclusive results are not listed. Active and inactive are the calls of the source. Calls follow the shape of the dose curve; as a rule, active = well fitted inhibition curve with a large enough effect; inconclusive = small, poorly fitted or top-dose-only effect; inactive = flat fitted curve, though single readings scatter.
# Molecular target: Phospholipid hydroperoxide glutathione peroxidase GPX4 (Homo sapiens) (UniProt P36969)
# Assay: Primary qHTS Assay for Inhibitors of Recombinant Selenoprotein Glutathione Peroxidase 4 (GPX4) (AID 1845192); also: nearly all actives have a fitted effect of over 65% in size
# Details: recombinant GPX4, GR-coupled NADPH fluorescence, 15 min; series mostly up to 50 µM; activity change, negative = inhibition: at the top concentration
# Method in brief: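 GR-coupled readout: 100 nM GR, 1 mM GSH, 0.5 mM NADPH; NADPH fluorescence (ex 340/em 450 nm) read at t=0 and after 15 min RT. GPX4 200 nM, preincubated 30 min with compound; substrate 0.5 mM CHP.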
# % is scaled to controls: 0 for no effect and ±100 for the full control effect.
# Sequence of Phospholipid hydroperoxide glutathione peroxidase GPX4 (Homo sapiens) (P36969 whole entry, looked up): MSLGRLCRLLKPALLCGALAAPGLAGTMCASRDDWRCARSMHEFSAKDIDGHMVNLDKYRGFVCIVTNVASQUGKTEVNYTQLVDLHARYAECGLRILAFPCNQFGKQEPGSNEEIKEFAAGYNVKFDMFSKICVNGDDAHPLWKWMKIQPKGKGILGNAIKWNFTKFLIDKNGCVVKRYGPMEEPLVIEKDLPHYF
Structure (SMILES),"activity change, negative = inhibition",Potency,outcome
CCCC(N[C@@H](C)C(=O)N1[C@H](C(=O)O)C[C@@H]2CCCC[C@@H]21)C(=O)OCC (stereo partly specified),8.36% (inactive),,
O=C(O)CCc1cccc(O[C@@H]2O[C@H](CO)[C@@H](O)[C@H](O)[C@H]2O)c1O,-8.2% [at 27.8 µM] (inactive),,
CCOC(=O)c1ccnc(CNCC(=O)N(CC)CCN(C)C)c1,,inactive,
CC(=O)O[C@@H]1[C@H](O[C@@H]2OC[C@](O)(CO)[C@H]2O)[C@@H](O[C@@H]2O[C@@H](C)[C@H](O)[C@@H](O)[C@H]2O)[C@H](OC(=O)[C@]23CCC(C)(C)C[C@H]2C2=CCC4[C@@]5(C)C[C@H](O)[C@H](O[C@@H]6O[C@H](C(=O)O)[C@@H](O)[C@H](O)[C@H]6O)[C@@](C)(C(=O)O)C5CC[C@@]4(C)[C@]2(C)CC3)O[C@@H]1C (stereo partly specified),,,inactive [at 15.3 µM]
CC1(C)OC(=O)C(OCC2CC2)=C1c1ccc(S(C)(=O)=O)cc1,,inactive,
CC(=O)O[C@H]1CC[C@@]2(CI)C(=CC[C@@H]3[C@@H]2CC[C@]2(C)[C@@H]([C@H](C)CCCC(C)C)CC[C@@H]32)C1,1.73% [at 9.73 µM] (inactive),,
c1ccc(Cc2ncc3c(n2)CCNCC3)cc1,-0.333% (inactive),,
CC[C@H](/C=C/[C@@H](C)[C@H]1CC[C@H]2[C@@H]3CC=C4C[C@@H](O)CC[C@]4(C)[C@H]3CC[C@]12C)C(C)C,1.85% [at 4.52 µM] (inactive),,
O=C(/C=C/c1ccc(O)cc1)OCC1=C[C@@H](O)[C@@H]2C=CO[C@@H](O[C@@H]3O[C@H](CO)[C@@H](O)[C@H](O)[C@H]3O)[C@H]12,-0.363% [at 27.8 µM] (inactive),,
C=CC(C)(O)CC/C=C(\C)C(=O)OCC1OC(OC2CCC3(C)C(CCC4(C)C3CC=C3C5CC(C)(C)C(O)CC5(C(=O)O)CCC34C)C2(C)C)C(O)C(OC2OC(CO)C(O)C(OC3OC(CO)C(O)C(OC4OC(COC5OC(CO)C(O)C(O)C5O)C(O)C(O)C4O)C3O)C2O)C1O (stereo unspecified),,,inactive [at 9.73 µM]
CC1=C(CC(=O)O)c2cc(F)ccc2C1=Cc1ccc(S(C)(=O)=O)cc1,-3.43% (inactive),,
CC1(C)CC[C@]2(C(=O)O[C@@H]3O[C@H](CO)[C@@H](O)[C@H](O)[C@H]3O)CC[C@]3(C)C(=CCC4[C@@]5(C)C[C@@H](O)[C@H](O)C(CO)(CO)C5CC[C@]43C)C2[C@@H]1O (stereo partly specified),4.27% [at 15.3 µM] (inactive),,
NS(=O)(=O)NCCNc1nonc1C(=Nc1ccc(F)c(Br)c1)NO,,inactive,
COc1cc(CCc2ccccc2)c(C(=O)O)c2c1CC(C(C)(C)O)O2 (stereo unspecified),-13.5% [at 27.8 µM] (inactive),,
C[C@@H]1CC[C@]2(C)C3(C)CC[C@@]2(OC3=O)[C@@]12C[C@H](c1ccoc1)OC2=O,-16.2% [at 27.8 µM] (inactive),,
COC(=O)CC[C@@H](C)[C@H]1CC[C@H]2[C@@H]3CC(=O)[C@H]4C[C@H](OC(C)=O)CC[C@]4(C)[C@H]3CC[C@]12C,,,inactive
C[C@@H]1O[C@@H](O[C@H]2[C@H](OC(=O)C34CCC5(C)C(=CCC6C7(C)CC(O)C(O[C@@H]8O[C@H](C(=O)O)[C@@H](O)[C@H](O)[C@H]8O)C(C)(C(=O)O)C7CCC65C)C3CC(C)(C)CC4O)O[C@H](C)[C@@H](O)[C@@H]2O)[C@H](O)[C@@H](O[C@@H]2OC[C@](O)(CO)[C@H]2O[C@@H]2O[C@H](CO)[C@@H](O)[C@H](O)[C@H]2O)[C@H]1O (stereo partly specified),-4.3% [at 9.73 µM] (inactive),,
CC1(O)CCC2C(C(=O)O)=COC(OC3OC(CO)C(O)C(O)C3OC(=O)/C=C/c3ccc(O)cc3)C21 (stereo unspecified),,,inactive [at 27.8 µM]
C[C@@H]1O[C@@H](OC[C@H]2O[C@@H](OCCc3ccccc3)[C@H](O)[C@@H](O)[C@@H]2O)[C@H](O)[C@H](O)[C@H]1O,-0.441% [at 27.8 µM] (inactive),,
C[C@@H]1CCC2C(C)(C)[C@H](O)CC[C@]2(C)[C@@]12Cc1c(O)cc3c(c1O2)CN(CCO)C3=O (stereo partly specified),-16.4% [at 27.8 µM] (inactive),,
O=C(C1CC1)N1CC[C@@H](Cc2n[nH]c(=O)n2-c2ccc(-c3ccc4occc4c3)cc2)C1,,inactive,
C=C1CC[C@H]2[C@@](C)(CCC[C@@]2(C)C(=O)O)[C@@H]1CCC(C)CCO (stereo partly specified),-18.9% [at 27.8 µM] (inactive),,
COc1ccc(C(O[C@@H]2O[C@H](CO)[C@@H](O)[C@H](O)[C@H]2O)C(CO)Oc2ccc(/C=C/CO)cc2OC)cc1O (stereo partly specified),-2.89% [at 27.8 µM] (inactive),,
C[C@@H]1C[C@H](O)/C=C/[C@H](O)[C@@H](O)CC(=O)O1,-5.48% (inactive),,
C=C(C)C1CC2(CO)C(=CC1=O)CCC(O)C2C (stereo unspecified),-6.11% (inactive),,
C[C@@H]1O[C@@H](O[C@@H]2[C@@H](O)[C@H](O[C@@H]3[C@@H](O)[C@@H](O)[C@H](O[C@H]4[C@H](OC(=O)[C@]56CCC(C)(C)C[C@H]5C5=CCC7[C@@]8(C)C[C@H](O)[C@H](O[C@@H]9O[C@@H](C)[C@H](O)[C@@H](O)[C@H]9O)[C@@](C)(CO)C8CC[C@@]7(C)[C@]5(C)C[C@H]6O)O[C@H](C)[C@H](O)[C@@H]4O)O[C@H]3C)OC[C@H]2O)[C@H](O)[C@H](O)[C@H]1O (stereo partly specified),0.486% [at 9.73 µM] (inactive),,
